DAX1 inh-1 = DAX1 (NR0B1) inhibitors, primary screen, cell-based, HEK293, Gal4-DAX1, luciferase luminescence; 340,000 compounds, 0.99% hits; inhibition, % at 6.75 µM; Nuclear receptor subfamily 0 group B member 1 (Homo sapiens), P51843; HEK293 Gal4-DAX1 luciferase reporter;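 active means inhibition above the mean over all tested compounds plus 3 SD, cut at about 4.2% in these data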;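 further: inhibition shows as a rise in luminescence from relieved DAX1 repression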
Target sequence (P51843 207-470 limits assumed): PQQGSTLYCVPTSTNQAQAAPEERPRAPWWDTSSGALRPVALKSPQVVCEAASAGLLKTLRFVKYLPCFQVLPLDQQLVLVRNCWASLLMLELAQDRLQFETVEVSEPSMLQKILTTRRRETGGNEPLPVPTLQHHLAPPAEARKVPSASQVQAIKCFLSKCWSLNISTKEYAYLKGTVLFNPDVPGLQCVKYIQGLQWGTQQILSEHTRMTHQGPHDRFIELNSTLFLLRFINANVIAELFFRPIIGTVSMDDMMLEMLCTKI
DAX1 inh-2 = DAX1 (NR0B1) inhibitors on StAR promoter, primary screen, cell-based, luminescence, SF-1 (NR5A1), full-length DAX-1. 370,000 compounds, 1.1% hits. HEK293T StAR-luciferase reporter, SF-1/DAX-1 repression relief. inhibition, % at 6.8 µM;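 active means inhibition above the mean over all tested compounds plus 3 SD, cut at about 3.6% in these data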;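 further: higher inhibition means more luminescence from relief of DAX-1 repression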
hgDAF12 agonist = H. glycines DAF-12 receptor agonists, primary screen, cell-based, luminescence, HEK293, GAL4 fusion, UAS-luciferase. Nuclear hormone receptor DAF-12 (Heterodera glycines), GAL4 fusion. HEK293 GAL4-hgDAF12 UAS-luciferase reporter, agonist luminescence; normalized to butyrate control. activation, % at 6.8 µM. 370,000 compounds, 1.8% hits. AID 687014, 2013;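 active means activation above a cutoff set at the mean of all screened compounds plus 3 SD, cut at about 10% in these data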
ssDAF-12 act = S. stercoralis DAF-12 nuclear receptor activators, primary screen, cell-based, luminescence, HEK293, GRIP1 co-expression, lit1-tk-luc | Nuclear hormone receptor DAF-12 (Strongyloides stercoralis) | HEK293 ssDAF-12/GRIP1 lit1-tk-luc reporter; % of 3 µM dafachronic acid response | activation, % at 6.8 µM | 370,000 compounds, 1% hits | AID 652126, 2013;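 active means activation above the mean over all tested compounds plus 3 SD, cut at about 0.9% in these data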
hcDAF12 agonist = H. contortus DAF-12 nuclear receptor activators, primary screen, cell-based, luminescence, HEK293, lit1-tk-luc reporter. HEK293 hcDAF-12 lit1-tk-luc reporter; 0% DMSO, 100% Δ7-dafachronic acid. activation, % at 6.8 µM. 370,000 compounds, 1.4% hits. AID 652067, 2013;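 active means activation above the mean of all tested compounds plus 3 SD, cut at about 5.5% in these data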
Numbers stand for hits; - = inactive; . = no result given. Compounds with a hit are over-represented: about 4.1% of the library has one in this group of screens.

SMILES	DAX1 inh-1	DAX1 inh-2	hgDAF12 agonist	ssDAF-12 act	hcDAF12 agonist
C=CCN1C(=O)[C@H](CC(=O)NCC23CC4CC(CC(C4)C2)C3)[C@@]2(C(=O)OC)CCCCC=C12	.	-	-	-	-
CC(C)CN1C(=O)N2Cc3ccccc3C2CS1(=O)=O (centres undefined)	.	-	-	-	-
O=C(NNC(=S)Nc1ccccc1)Nc1ccccc1	-	-	-	-	-
CS(=O)(=O)c1ccc2nc(NC(=O)c3cccc([N+](=O)[O-])c3)sc2c1	-	-	10.7	-	-
O=C(Nc1ccccc1)C1=C[C@H](c2ccccc2)C[C@H](OCCCCO)O1	-	-	-	-	5.7
Cc1cccc(OCC(=O)N2CCC(c3ccccc3)C2)c1 (centres undefined)	-	-	10	-	-
O=C1C(=O)N(c2cccc(Cl)c2)C(c2ccccc2[N+](=O)[O-])/C1=C(\O)c1ccccc1 (centres undefined)	-	.	.	.	.
COc1ccc(Nc2oc(-c3ccc(Cl)cc3)nc2C#N)cc1	-	-	11	-	-
O=C1CCCC(O)=C1N=Nc1ccc(C(=O)O)cc1	-	-	-	-	-
CC(C)C1=NN(C(=O)c2ccccc2)C(O)(C(C)(C)C)C1 (centres undefined)	-	-	12	-	-
O=C(Cn1c(=O)cnc2ccccc21)Nc1ccccc1N1CCOCC1	-	-	-	-	-
CC1(C)CNC(=S)N1Cc1ccccc1	4.3	-	-	-	-
Cc1ccc(C(=O)C(C)[n+]2cccc(C(N)=O)c2)cc1 (centres undefined)	7.1	-	-	-	-
O=c1c2c(n3nnnc3n1Cc1ccc(Cl)cc1)-c1ccccc1CC21CCCC1	.	-	-	-	-
Cc1cccn2cc(-c3ccc4c(c3)NC(=O)CO4)nc12	-	-	-	-	-
Cc1onc(-c2ccccc2)c1C(=O)OCC(=O)c1ccc(F)cc1	-	-	-	3.5	-
Cc1ccc(NC(=O)Cc2ccc(F)cc2)c(S(=O)(=O)N2CCOCC2)c1	.	-	-	-	-
Cc1ccc(C(=O)N2CCC[C@@H]2C(=O)N2CCC[C@H]2C(=O)NCc2ccccc2)cc1C	.	-	-	-	-
O=C(Nc1cccc(F)c1)Nc1nnc([C@@H]2C[C@H](O)[C@@H](CO)O2)s1	.	-	-	-	-
Cc1ccc(Cn2cc(CN3CC(N4CCN(CCO)CC4)CS3(=O)=O)nn2)cc1 (centres undefined)	.	4.2	-	-	-
C/C(=N\O)C(C)(C)Nc1cccc(F)c1	5.2	-	-	-	-
COc1ccc(OC)c(C(=O)CSc2nnc(SCc3cccc4ccccc34)s2)c1	.	-	-	-	-
Cn1c(CSCc2ccccc2)nnc1SCC(=O)Nc1nccs1	-	-	-	-	-
COC(=O)c1cc(-c2cc(Cl)cc(Cl)c2)c(=O)n2c1CCC2	.	-	-	-	-
Cc1cc(=O)n2[nH]cc(-c3ccccc3)c2n1	-	-	-	-	-
SMILES	DAX1 inh-1	DAX1 inh-2	hgDAF12 agonist	ssDAF-12 act	hcDAF12 agonist
CCOC(=O)CC(=O)CSc1nc2c(C)c(C)ccc2cc1C	-	-	-	-	-
O=C(Nc1ccccc1)C1COc2ccccc2O1 (centres undefined)	-	-	-	-	-
Cc1cc(Cl)ccc1OCCCC(=O)NO	-	-	11.9	-	-
CCOC(=O)Cc1c(C)nc2c(-c3cccc(Br)c3)cnn2c1C	-	-	-	-	-
Fc1ccc(-c2nnc(-c3ccc(Cl)cc3)o2)cc1	-	-	-	-	-
NC(=O)[C@@H]1CCCN1C(=O)[C@@H](Cc1ccccc1)NC(=O)[C@H]1O[C@@H](n2ccc(=O)[nH]c2=O)[C@H](O)[C@@H]1O	.	-	-	-	-
N/C(=N\OC(=O)Cc1cccc2ccccc12)c1ccccn1	-	-	-	-	5.8
CCN(CC)C(=O)CCCSc1nnc(Nc2ccccc2F)s1	-	-	13	-	-
CCCCCCCCN1C(=O)[C@@H](CC(=O)NCCc2ccccc2OC)C[C@@]2(C(=O)OC)C1=C[C@H](COCc1ccccc1)O[C@@H]2C	.	-	-	-	-
O/N=C/CCn1c(=S)sc2ccccc21	-	-	-	-	-
Cc1cc(NC(=O)CSc2nc3cc(Cl)ccc3s2)no1	-	-	-	-	-
O=C(Nc1nc(-c2nc3ccccc3s2)cs1)C1COc2ccccc2O1 (centres undefined)	-	-	-	-	-
Cn1c(/N=C/c2cccs2)nc2ccccc21	-	-	-	-	5.8
O=C(O)/C(=C\c1ccccc1)c1ccc2ccccc2c1	.	-	-	-	-
Cc1nc(NC(=S)NC(=O)COc2ccccc2Cl)ccc1Br	-	-	-	0.9	-
Cc1c(C)c2ccc(OCC(=O)N[C@@H](Cc3c[nH]c4ccccc34)C(=O)O)cc2oc1=O	6.6	-	-	-	-
COC(=O)c1cc(-c2ccc(Cl)s2)c(=O)n2c1CCC2	.	-	-	-	6.5
CNc1ccc(-c2cccc(C(C)=O)c2)cn1	.	-	-	-	-
O=C(NCCOc1ccccc1F)c1cc(F)c(F)cc1Cl	-	3.7	13.0	1.2	-
COc1ccc(C2CC(c3ccc(OC)c(OC)c3)=NN2S(C)(=O)=O)cc1 (centres undefined)	4.6	-	13	-	-
COc1ccc(CNS(=O)(=O)/C=C/c2ccc(OC)cc2CNC(=O)OC(C)(C)C)cc1	.	-	-	-	-
O=C1[C@H](c2ccccc2)[C@@H](c2ccncc2)N1c1ccncc1	.	-	-	-	-
CC(C)N(CCNC(=O)c1ccc(OCC2CCCO2)cc1)C(C)C (centres undefined)	-	-	-	-	-
CN(C)CCCN(C(=O)c1cc(-c2cccs2)nc2ccccc12)c1nc2c(F)cccc2s1	-	4.1	-	-	-
Cc1ccc(/C=C/C(=O)c2ccc(O)cc2)cc1	4.4	-	11	-	-
COc1ccc(S(=O)(=O)N2CCN(C(=O)C3CC3)CC2)cc1	4.2	-	-	-	-
